Calls of active or inactive are those of the source.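 How the source made its calls: active means high combined rank on largest and smallest cell-count-weighted shift across three tests, rank score above 45, floors 50 and 25 (some results past the limit were not filed as active); inactive means the rest.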
Test: activators of LNCaP cell differentiation, retest, confirmation, side scatter shift, flow cytometry (AID 1069);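 further: LNCaP human prostate cancer cells in low-serum medium with charcoal-stripped FBS; percent of cells with raised granularity gated so DMSO controls show 10%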
Conditions: 4 d, stronger effect = higher value

| SMILES | side scatter shift (at 100 µM) | side scatter shift (side scatter shift, at 10 µM) |
| --- | --- | --- |
| COc1ccc(-n2nnnc2SCC(=O)c2ccc(O)c(O)c2)cc1 | 0% (inactive) | 2.75% |
| CN1CCN(CCCNC(=O)c2cc3c(-c4ccc(Cl)cc4)nn(C)c3s2)CC1 | 14.3% (active) | 57% |
| CCN1CCN(c2cc(C)c3cc(NC(=O)c4ccc(Br)o4)ccc3n2)CC1 | 2.8% (active) | 32.8% |
| O=C(Cn1ccc2ccccc2c1=O)NCCC(=O)N1CCN(c2cccc(C(F)(F)F)c2)CC1 | 5.2% (inactive) | 2.4% |
| Cc1ccc(NC(=O)CCNS(=O)(=O)c2ccc3c(c2)oc(=O)n3C)c(C)c1 | 1.7% (inactive) | 5.85% |
| O=S(=O)(Nc1cccc2ncccc12)c1cccs1 | 14.3% (inactive) | 5.95% |
| CCN(CC)CCNC(=O)c1cc2c(-c3ccc(Cl)cc3)nn(C)c2s1 | 24% (inactive) | 64.8% |
| CCCCOc1ccccc1NC(=O)Cn1c(-c2nonc2N)nc2ccccc21 | 19.2% (inactive) | 17.4% |
| COc1ccc(C)cc1NC(=O)CCC(=O)Nc1ccc2nc(N3CCN(C)CC3)cc(C)c2c1 | 10.5% (inactive) | 13.4% |
| COC(=O)Nc1sccc1C(=O)Nc1sccc1C(=O)OC | 18.8% (inactive) | 8.85% |
| O=C(CSc1nc2c(c(=O)n1-c1ccc(F)cc1)SCC2)NCC1CCCO1 (centres undefined) | 19.8% (inactive) | 3.9% |
| C=C(C)Cn1c(-c2ccccc2)nc2ccccc21 | 6.3% (inactive) | 4.15% |
| Cc1ccccc1-c1nc(CN2CCC(C(=O)NCC3CCCO3)CC2)c(C)o1 (centres undefined) | 22.5% (inactive) | 7.1% |
| CCCc1ccc(Oc2cn[nH]c2-c2ccc(O)c(C)c2O)cc1 | 40% (inactive) | 4.85% |
| CCCCC(=O)NCCc1ccc(S(N)(=O)=O)cc1 | 12.6% (inactive) | 11.9% |
| Cc1oc(-c2cccc(Cl)c2)nc1CN1CCCC(C(=O)NCCCN2CCOCC2)C1 (centres undefined) | 27.3% (inactive) | 23.6% |
| Cc1ccccc1-c1nc(CN2CCC(C(=O)N3CCC(C(N)=O)CC3)CC2)c(C)o1 | 12% (inactive) | 10.9% |
| CC(C)(C)OC(=O)N1CCC(C(=O)N2CCCCCC2)CC1 | 16.1% (inactive) | 7.5% |
| O=C(Nc1c(C(=O)N2CCOCC2)cnn1-c1ccccc1)c1ccco1 | 7.5% (inactive) | 5.15% |
| O=C(C1CCN(S(=O)(=O)c2cccc3nsnc23)CC1)N1CC=C(c2ccccc2)CC1 | 25.9% (inactive) | 9.3% |
| Cc1oc(-c2ccccc2F)nc1CN1CCC(C(=O)NCc2cccs2)CC1 | 39.3% (inactive) | 6.3% |

| SMILES | side scatter shift (at 100 µM) | side scatter shift (side scatter shift, at 10 µM) |
| --- | --- | --- |
| CCc1ccc(-c2nc(CN3CCC(C(=O)NCc4ccco4)CC3)c(C)o2)cc1 | 20% (inactive) | 16.5% |
| O=c1cc(N2CCN(c3ccc(F)cc3)CC2)[nH]c(=O)n1C1CCCCC1 | 16.8% (inactive) | 5.4% |
| CS(=O)(=O)c1nc(-c2cccs2)cc(C(F)(F)F)n1 | 52.8% (inactive) | 15.6% |
| Cc1cc(N2C(=O)C3C4C=CC(C4)C3C2=O)ccc1Br (centres undefined) | 9.6% (inactive) | 16.5% |
| CCc1ccc(-c2nc(CN3CCC(C(=O)N4CCN(c5ccccc5)CC4)CC3)c(C)o2)cc1 | 44.4% (inactive) | 19.8% |
| COc1ccccc1CNC(=O)C1CCN(Cc2nc(-c3cccc(Cl)c3)oc2C)CC1 | 33.3% (inactive) | 3.35% |
| COc1ccc(Cc2noc(-c3ccc(C)cc3)n2)cc1 | 21.4% (inactive) | 10.1% |
| CCOC(=O)N1CCN(C(=O)Cc2ccc(-n3c(=O)[nH]c4ccccc4c3=O)cc2)CC1 | 6.3% (inactive) | 2.6% |
| Cc1ccc(OCC(O)Cn2c(=N)n(CCN3CCCCC3)c3ccccc32)cc1 (centres undefined) | 23.1% (active) | 65.5% |
| c1ccc(OCCCn2nnc(-c3cccnc3)n2)cc1 | 15.4% (inactive) | 3.1% |
| CCN1C=C(Cc2cccs2)C2=C(C1)C(c1cccs1)C(C#N)=C(N)O2 (centres undefined) | 20% (inactive) | 5.2% |
| CCCOc1ccccc1C1CC(=O)Nc2cc3c(cc21)OCO3 (centres undefined) | 16.7% (inactive) | 22.1% |
| Cc1ccc2c(c1)NC(=O)C(CC(=O)NCCCN1CCN(c3cc(Cl)ccc3C)CC1)O2 (centres undefined) | 0% (inactive) | 7.35% |
| O=C(NCCCN1CCN(c2cccc(Cl)c2)CC1)c1cccc(N2CCCC2=O)c1 | 50.5% (active) | 7.7% |
| CCOC(=O)c1cc2c(=O)n3ccccc3nc2n(CCCOC)c1=NC(=O)c1cccnc1 | 9.9% (inactive) | 5.75% |
| CC1(C)CC(=O)c2cc(OCC(=O)NCCCN3CCN(c4ccc(F)cc4)CC3)ccc2O1 | 5.9% (inactive) | 15.1% |
| CCn1c(SCC(=O)Nc2ccccc2F)nc2c(c1=O)SC(C)C2 (centres undefined) | 8% (inactive) | 0.85% |
| CCOC(=O)N1CCN(S(=O)(=O)c2ccc(C(=O)Nc3nc4ccccc4s3)cc2)CC1 | 11.7% (inactive) | 5.15% |
| Cc1cccc(OCCn2c(=O)n(C)c3ccccc32)c1 | 26.7% (inactive) | 4.5% |
| COC(=O)C1=C(C)N=c2s/c(=C/c3cccs3)c(=O)n2C1c1cccs1 (centres undefined) | 32.8% (inactive) | 12.7% |
| COc1ccc(CCNC(=O)C2CCCN(Cc3nc(-c4cccc(Cl)c4)oc3C)C2)cc1OC (centres undefined) | 28.6% (inactive) | 3.85% |

Source: PubChem BioAssay AID1069 (NMMLSC, 2008)
